This note sets out measurements from PubChem BioAssay (NCI).

Structures are written as SMILES. About 83,000 compounds went through this panel and 20% of them were active in at least one assay; those are over-represented in the sample as a whole.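 Plates (96-well) were seeded with cells, treated with compound at one concentration, and incubated for 48 hours before percent growth was determined.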 Calls of active or inactive are those of the source. The calls were made as follows: active = growth percent below 10; inactive = the rest.

The subject of the assay is U251 CNS. The assay can be described thus: NCI-60 one-dose screen, 48 h (100 = growth as untreated, 0 = no growth, -100 = all killed). The conditions noted are these: 10 µM unless noted.
As for `COc1cccc2cc(-c3cc4ccccc4[nH]3)/c(=N/C(=S)Nc3ccc(C)cc3)oc12`, the growth was 74.9% (inactive).

As for `CN1C(=O)N(C)C2NC(N/N=C/c3ccccc3)=NC21` (stereo not drawn), the growth was 101% (inactive).

Consider `COc1cc(-c2cc(=O)oc3cc(O)ccc23)cc(OC)c1OC`, for which the growth was 96.7% (inactive). In the case of `COc1ccccc1/C=N/NC1=NC2C(N1)N(C)C(=O)N2C` (stereo not drawn) it was 99.2% (inactive); in that of `CCN(CC)CCSCCCNc1c(C)cnc2cc(Cl)ccc12`, 84% (inactive); in that of `COc1cc(Nc2cc(O)c3c(=O)cc(-c4ccccc4)oc3c2)cc(OC)c1`, 22.8% (inactive). In the case of `NC(=O)c1ncn(C2OC(CO)C(O)C2O)n1` (stereo not drawn) it was 99.7% (inactive); in that of `C(=N\Nc1ncc(-c2cc3cc4c(cc3o2)OCO4)s1)/c1c[nH]c2ccccc12`, -10% (active); in that of `c1ccc(C2CC(c3cccc(Nc4ccncc4)c3)=NN2c2ccccc2)cc1` (stereo not drawn), 25.6% (inactive). In the case of `CC1=NNC(=O)C1CCC(=O)N/N=C(\C)c1ccc2ccccc2c1` (stereo not drawn), the growth is 109% (inactive). The value for `O=C(N/N=C/c1ccncc1)c1ccccc1Nc1cccc(C(F)(F)F)c1` was 86.9% (inactive); that for `COc1ccc(Nn2c(SCC(=O)Nc3nc(-c4ccc(Cl)cc4)cs3)nc(C)c2C)cc1` was 43.5% (inactive). On to `COc1c(Cl)cc(Cl)c2ccc(C=C3C(=O)N(C)C(=O)N(C)C3=O)nc12`, for which the growth is 110% (inactive). In the case of `Cc1cccc(C)c1-c1cc(Cc2ccc(Cl)cc2)c(=O)[nH]n1` it was 101% (inactive); in that of `CCN1C(=O)N(CC)C2C1NN=c1s/c(=C3\C(=O)Nc4ccccc43)c(=O)n12` (stereo not drawn), 31.4% (inactive); in that of `CC(=O)Nc1ccc(C(=O)Nc2cc(-c3ccccc3)ccc2N)cc1`, 78.1% (inactive). For `CN1CCN(c2cc(F)c(NC3=C(Cl)C(=O)c4ncccc4C3=O)c(F)c2)CC1`, the growth is -9.88% (active). In the case of `Clc1nc(Cl)c2ncn(CC3(Cn4cnc5c(Cl)nc(Cl)nc54)COC3)c2n1` it was -95.9% (active); in that of `CC(C)(C)CC(C)(C)Nc1c(-c2ccc(C(F)(F)F)cc2)nc2cnccn12`, 93% (inactive).

Turning to `CCC(C)N(CCNc1cc(OC)cc2cccnc12)CCC(C)C` (stereo not drawn), the growth was 84% (inactive). The value for `Cn1c(COC(=O)NCCc2ccccn2)nc2c(N3CCOCC3)nc(Cl)nc21` was 9.11% (active). In the case of `BrC(Br)(Br)c1cnc2ccccc2n1` it was 50.3% (inactive); in that of `Clc1ccc(N2N=C(c3cccc(Nc4ccncc4)c3)CC2c2ccc3c(c2)OCO3)cc1` (stereo not drawn), 5.93% (active).

On to `COc1cc(CNC(=O)CCCCC[P+](c2ccccc2)(c2ccccc2)c2ccccc2)c(OC)c2c1OCO2`, for which the growth is 63.7% (inactive).

For `CC[C@@]12C=CCN3CC[C@]4(c5cc(NC(=O)COc6cc(OCC(=O)Nc7cc8c(cc7OC)N(C)[C@H]7[C@@](O)(C(=O)OC)[C@H](OC(C)=O)[C@]9(CC)C=CCN%10CC[C@]87[C@@H]%109)cc7oc(-c8ccccc8)cc(=O)c67)c(OC)cc5N(C)[C@@H]4[C@](O)(C(=O)OC)[C@H]1OC(C)=O)[C@H]32`, the growth is -3.12% (active). For the compound `O=C1Nc2c(ccc(Cl)c2Cl)/C1=C/c1ccc(O)cc1`, the growth was 83.8% (inactive). For the compound `COc1ccc(/C=C(/c2ccccc2)[N+](=O)[O-])cc1`, the growth was -95.4% (active). In the case of `COc1ccccc1/C=C1\Oc2cc(OCCCN3CCCC3)ccc2C1=O` it was 76.5% (inactive). For `COc1ccc(/C=C\c2nc3ccccc3s2)cc1OP(=O)(O)O`, the growth is 32.6% (inactive).

With `COc1ccc(-c2c[nH]c(C(=O)O)c2-c2cc(OC)c3c(c2OC)OCO3)cc1`, the growth was 104% (inactive). The value for `COc1ccc(C(=O)c2cc3c(N)c(C(=O)Nc4cccc(Cl)c4C)sc3nc2C)cc1` was 14.4% (inactive); that for `O=C(/C=C\c1ccc(OCCCCCC[P+](c2ccccc2)(c2ccccc2)c2ccccc2)cc1)c1ccc2c(c1)OCCO2` was -58.5% (active). The value for `Cc1cccc(Oc2ccc(Nc3ncnc4ccc(NC(=O)CNCCO)cc34)cc2Cl)c1` was 44.9% (inactive); that for `O=C(CSc1nc2sc3c(c2c(=O)n1Cc1ccccc1)CCCC3)N1CCN(c2ccccc2)CC1` was 90.8% (inactive); that for `Cc1cccc(Oc2ccc(Nc3ncnc4ccc(NC(=O)CN(C)C)cc34)cc2Cl)c1` was 28.1% (inactive).

Turning to `O=C1/C(=C/c2ccc(O)cc2)COc2ccc(-c3ccccc3)cc21`, the growth is 63.6% (inactive). As for `COc1ccc(C(=O)c2cc3c(N)c(C(=O)Nc4cccc(OC)c4)sc3nc2C)cc1`, the growth was 15.1% (inactive). For `NS(=O)(=O)c1cccc(NC(=O)C(=O)C2C(=O)Nc3ccccc32)c1` (stereo not drawn), the growth is 107% (inactive).
